Screening data (PubChem)
PAFAH1B2 FP inh: PAFAH1B2 enzyme inhibitors, primary screen, biochemical, fluorescence polarization, human. Platelet-activating factor acetylhydrolase IB subunit alpha2 (Homo sapiens), P68402. recombinant PAFAH1B2, FP-rhodamine activity probe. inhibition, % at 3.39 µM. 340,000 tested, 1.2% active;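 active = inhibition above the mean of all tested compounds plus 3 SD, cut at about 24% in these data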;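 note: 0% = enzyme with DMSO and 100% = wells lacking PAFAH1B2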
Target sequence (P68402 whole entry, looked up): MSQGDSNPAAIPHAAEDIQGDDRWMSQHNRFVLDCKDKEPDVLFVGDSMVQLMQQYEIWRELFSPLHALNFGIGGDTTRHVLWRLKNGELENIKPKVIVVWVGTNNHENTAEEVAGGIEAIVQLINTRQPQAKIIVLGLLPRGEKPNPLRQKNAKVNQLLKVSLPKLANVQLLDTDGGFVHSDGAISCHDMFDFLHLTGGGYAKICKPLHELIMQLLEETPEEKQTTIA
PAFAH2 inh: PAFAH2 enzyme inhibitors, primary screen, biochemical, fluorescence polarization, human | recombinant PAFAH2, FP-rhodamine activity probe | inhibition, % at 3.39 µM | 340,000 tested, 0.99% active;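 active = inhibition above the mean over all tested compounds plus 3 SD, cut at about 30% in these data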;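 note: inhibitors block probe labeling of enzyme so polarization drops; 0% = enzyme with DMSO and 100% = wells lacking PAFAH2 protein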
PAFAH1B3 FP inh: PAFAH1B3 enzyme inhibitors, primary screen, biochemical, fluorescence polarization, human. Platelet-activating factor acetylhydrolase IB subunit alpha1 (Homo sapiens), Q15102. recombinant PAFAH1B3, FP-rhodamine probe. inhibition, % at 3.39 µM. 340,000 tested, 0.28% active. AID 492972, 2010;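 active = inhibition above the screen-wide average of all tested compounds plus 3 SD, cut at about 25% in these data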;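 note: 0% = enzyme with DMSO only and 100% = wells lacking PAFAH1B3 protein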
PKA-R2B act: activators of PKA-R2B holoenzyme, primary screen, biochemical, fluorescence polarization, Cy5-IP20, human; PKA-R2B holoenzyme dissociation; R2B truncated from residue 108, S112A mutant; 0% DMSO only, 100% 113 µM cGMP; activation, % at 11.4 µM; 340,000 tested, 0.079% active; cAMP-dependent protein kinase catalytic subunit beta (Homo sapiens) + cAMP-dependent …; AID 504700, 2011;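 active = activation above a cutoff set at the mean over all compounds plus 3 SD, cut at about 18% in these data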;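 note: higher means more holoenzyme dissociation and a rise in polarization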
PKA-R1A activ: activators of PKA-R1A holoenzyme, primary screen, biochemical, fluorescence polarization, Cy5-IP20, bovine R1A, mouse PKAc | activation, % at 11.4 µM | cAMP-dependent protein kinase type I-alpha regulatory subunit (Bos taurus) + … | 340,000 tested, 0.083% active | AID 504707, 2011 | PKA-R1A dissociation; scaled: DMSO 0%, 113 µM cGMP 100%;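 active = percent activation above the mean of all tested compounds plus 3 SD, cut at about 19% in these data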;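 note: higher means more PKAc released from R1A so a rise in polarization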
pPAFAH FP inh: pPAFAH enzyme inhibitors, primary screen, biochemical, fluorescence polarization, human; recombinant pPAFAH, FP-rhodamine probe fluorescence polarization; Platelet-activating factor acetylhydrolase (Homo sapiens), Q13093; AID 463082, 2010; inhibition, % at 3.39 µM; 330,000 tested, 1.5% active;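 active = inhibition above the mean inhibition across the screen plus 3 SD, cut at about 25% in these data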;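 note: inhibitors block binding of the rhodamine activity-based probe so polarization drops; 0% = enzyme with DMSO and 100% = wells lacking pPAFAH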
Target sequence (Q13093 whole entry, looked up): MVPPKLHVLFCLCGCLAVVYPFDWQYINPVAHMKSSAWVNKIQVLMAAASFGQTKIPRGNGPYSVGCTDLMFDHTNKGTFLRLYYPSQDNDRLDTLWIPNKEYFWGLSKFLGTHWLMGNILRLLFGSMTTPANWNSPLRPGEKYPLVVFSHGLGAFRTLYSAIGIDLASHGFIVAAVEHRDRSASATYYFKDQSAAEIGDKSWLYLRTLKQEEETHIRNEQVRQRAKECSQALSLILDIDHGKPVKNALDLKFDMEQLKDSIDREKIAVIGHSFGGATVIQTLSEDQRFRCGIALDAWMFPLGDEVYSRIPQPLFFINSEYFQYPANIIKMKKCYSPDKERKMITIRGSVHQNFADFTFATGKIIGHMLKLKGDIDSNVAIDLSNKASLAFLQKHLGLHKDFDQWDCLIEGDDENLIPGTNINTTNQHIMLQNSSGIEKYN
* marks the source's active call; other numbers are inactive results; x = no result shown. In the library only some 2.6% were active in any assay of this set; here they are far more common.

SMILES	PAFAH1B2 FP inh	PAFAH2 inh	PAFAH1B3 FP inh	PKA-R2B act	PKA-R1A activ	pPAFAH FP inh
c1ccc2c(c1)CCN(c1nc(CN3CCOCC3)nc3sc4c(c13)CCCC4)C2	2.7	4.4	3.6	-7.0	-1.3	31.8*
O=C(COc1ccc(Cl)cc1)c1ccc(O)cc1O	26.8*	-8.5	2.8	-13.8	-5.2	-2.1
COc1ccccc1C1=NC(c2ccc(C)cc2)N=C1C (stereo not drawn)	7.7	-3.5	7.9	-7.8	-14.5	24.6*
Cc1ccc(/C=C2\SC(N3CCN(C(c4ccccc4)c4ccccc4)CC3)=NC2=O)o1	-3.0	3.6	-3.1	-2.2	-13.8	26.7*
CCC(C)(C)NC(=O)C(c1cccc(OC)c1OC)N(CCOC)C(=O)CCC(=O)Nc1cc(C)on1 (stereo not drawn)	4.5	8.2	-6.4	1.7	2.1	1.9
Nc1nc(-c2cccc(F)c2)cs1	45.3*	1.5	7.0	4.6	-4.1	-1.9
CSc1n[nH]c2nc3c(c(=O)n12)C1(CCCCC1)Cc1ccccc1-3	91.4*	44.5*	9.6	-7.6	-14.3	6.3
CCCCn1c(N)c(N(CC(C)C)C(=O)c2ccc(S(=O)(=O)N3CCC(C)CC3)cc2)c(=O)[nH]c1=O	1.3	-1.0	2.3	-3.2	-14.8	31.9*
O=C(CSCc1ccc(Cl)cc1)Nc1nccs1	27.7*	8.9	8.3	-1.0	-3.5	3.2
COc1ccc2c(c1)c(/C=N/Nc1ccc(C(=O)O)cc1)c(C)n2C	3.2	5.8	8.3	-0.6	1.8	25.0*
Cc1ccc(CN2CC(C(=O)N(CC(C)C)c3c(N)n(Cc4ccccc4)c(=O)[nH]c3=O)CC2=O)cc1 (stereo not drawn)	1.7	1.2	8.6	-5.9	-7.6	x
Cc1ccc(C)c(OCCC(=O)NNC(=O)c2cc(C)oc2C)c1	0.3	11.1	5.3	-2.1	-4.4	-0.2
Cn1cc([N+](=O)[O-])c(C(=O)Nc2ccn(C34CC5CC(CC(C5)C3)C4)n2)n1	25.3*	1.4	1.8	9.7	-3.8	-0.8
Oc1ccc(Cl)cc1N=Cc1sc2ccccc2c1Cl	6.3	0.4	7.9	-0.1	-7.2	7.6
c1ccc(-c2csc3ncnc(NCC4COc5ccccc5O4)c23)cc1 (stereo not drawn)	4.9	-2.5	5.9	-13.2	2.8	33.5*
Cc1ccc(NS(=O)(=O)c2ccc3c(c2)NC(=O)CCS3)c(C)c1	13.5	9.0	8.1	5.9	-9.8	30.3*
CN1C(=O)/C(=C/c2ccc(O)c([N+](=O)[O-])c2)N(C)C1=S	6.7	-0.5	-1.3	-12.7	-11.4	-2.5
O=C(CCn1ccnc1)Nc1cc(Cl)ccc1O	-0.4	-5.8	2.9	-8.3	-13.2	1.0
O=C(N/N=C/c1ccccc1)c1ccc(CN2C(=O)c3cccc4cccc2c34)cc1	-1.9	-11.0	0.8	-2.6	-12.3	-10.7
CCCCCCCCCCCCCCC(O)C[N+](C)(CCO)CCO (stereo not drawn)	3.6	-4.7	-5.1	0.9	-3.0	x
CCOC(=O)c1sc(N(Cc2ccccc2)C(=O)COC(=O)c2ccccc2O)nc1C	41.7*	-5.1	1.5	-2.9	6.7	8.6
CC(CNS(=O)(=O)c1ccc2c(c1)NC(=O)CCS2)c1ccccc1 (stereo not drawn)	39.1*	-2.4	0.2	-3.6	-7.5	26.7*
CCOc1cc(/C=C(/C#N)c2ccc(F)cc2)ccc1OCc1ccc(C(=O)O)o1	31.9*	-5.1	-1.0	-12.1	-8.8	9.5
NC(=O)C1CCN(c2nc(-c3cccc(Cl)c3)cs2)CC1	-0.7	-8.1	9.8	-12.3	9.3	32.8*
NC(=O)CCN(C(=O)c1cccc(S(=O)(=O)N2CCc3ccccc32)c1)c1ccccc1	27.2*	-3.0	4.2	4.0	-5.0	-0.6
SMILES	PAFAH1B2 FP inh	PAFAH2 inh	PAFAH1B3 FP inh	PKA-R2B act	PKA-R1A activ	pPAFAH FP inh
CCc1ccccc1N(CC(=O)NCc1ccccc1)C(=O)CCC(=O)Nc1ccccn1	1.7	1.7	4.4	-5.7	1.9	4.6
O=S(=O)(NCCc1ccccc1)c1ccc(Br)cc1	27.6*	3.0	10.4	-1.5	-0.8	7.2
COc1ccccc1C(=O)OCc1c(-c2ccccc2)ncc2ccccc12	0.9	-0.4	-1.6	0.9	5.5	-1.5
Cc1nc(N2CCOCC2)c2cc(-c3ccccc3)sc2n1	5.3	0.2	-1.5	4.2	1.2	3.6
Cc1ccc(C(=O)N/C(=C/c2ccc(-c3cc(C(F)(F)F)ccc3Cl)o2)C(=O)NCc2cccnc2)cc1	-3.8	-7.9	-4.5	-0.3	4.3	8.3
Cc1cc(C)n(Cc2cccc(C(=O)N/N=C/c3cccnc3)c2)n1	5.3	4.0	4.3	-1.2	-4.1	x
CN(C)S(=O)(=O)c1ccc(N2CCCC2)c(C(=O)NCC2CCCCC2)c1	2.9	-0.3	4.8	-1.8	0.5	28.4*
Cc1ccc([C@@H]2CC=C(C(=O)O)CN2S(=O)(=O)c2ccc(C)cc2)cc1	28.6*	-3.0	13.9	6.1	-4.8	4.9
CCOC(=O)/C=C(\C)Sc1cc(O)c2ccccc2c1O	19.0	30.6*	36.5*	-4.2	-16.6	x
COCc1nc(-c2ccc(-c3ccccc3)nc2OC)no1	0.1	-2.8	0.6	-4.0	-7.1	26.1*
O=c1oc2ccccc2nc1/C=C(O)/C=C/c1ccc(F)cc1	16.2	12.3	6.3	-0.7	0.4	16.4
C#CCN(Cc1ccccc1)S(=O)(=O)C=C	x	x	x	x	x	2.4
COc1cccc(C(=O)OCC(=O)N2CCc3ccccc3C2)c1OC	x	x	x	x	x	9.7
CCCn1cc2c(c1-c1ccc(C)cc1)c(=O)n(C)c(=O)n2C	-1.4	3.3	9.5	4.3	5.0	-1.7
CCN(CC)C(=O)Cn1cc(SCC(=O)NC2CCCCC2)c2ccccc21	x	x	x	11.8	1.5	x
O=C1CCNc2ccc(-c3ccccc3)cc21	5.7	-0.4	3.5	4.8	-5.5	1.6
Cc1ccc(S(=O)(=O)N2[C@@H](c3ccc(Br)cc3)C(C(=O)O)=CC[C@H]2c2ccc(Cl)c(Cl)c2)cc1	87.0*	0.4	-0.5	-2.1	-12.1	20.6
COc1cccc(/C=C/C(=O)OCC(=O)NC2CCCC2)c1	x	x	x	-0.8	1.0	x
COc1cc(NC(=O)c2ccc3c(c2)OCO3)c2ncccc2c1	4.9	4.0	-0.3	-2.8	2.9	-2.0
